PubChem BioAssay (NCI)
About 83,000 compounds went through this panel and 20% of them were active in at least one assay; those are over-represented in the sample as a whole.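 Values shown are percent growth following 48 h exposure of cells in 96-well plates to a single concentration of compound; below 10 was considered active.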 Activity calls are given as the source filed them.

How the values were obtained:
Assay in all cases: NCI-60 one-dose screen, 48 h (100 = growth as untreated, 0 = no growth, -100 = all killed)
Conditions in all cases: 10 µM unless noted
SK-MEL-2 melanoma = test system: SK-MEL-2 melanoma
EKVX NSCLC = test system: EKVX NSCLC
SN12C renal = test system: SN12C renal
UO-31 renal = test system: UO-31 renal
TK-10 renal = test system: TK-10 renal
ACHN renal = test system: ACHN renal
CAKI-1 renal = test system: CAKI-1 renal
A498 renal = test system: A498 renal
CCRF-CEM leukemia = test system: CCRF-CEM leukemia
MOLT-4 leukemia = test system: MOLT-4 leukemia
SR leukemia = test system: SR leukemia
OVCAR-8 ovarian = test system: OVCAR-8 ovarian
OVCAR-5 ovarian = test system: OVCAR-5 ovarian
OVCAR-4 ovarian = test system: OVCAR-4 ovarian
SK-OV-3 ovarian = test system: SK-OV-3 ovarian
OVCAR-3 ovarian = test system: OVCAR-3 ovarian
HS 578T breast = test system: HS 578T breast
NCI/ADR-RES ovarian = test system: NCI/ADR-RES ovarian
IGROV1 ovarian = test system: IGROV1 ovarian
RPMI-8226 leukemia = test system: RPMI-8226 leukemia

Measured: growth

COc1ccc(-c2nnc(COc3ccc(Cl)cc3Cl)o2)cc1OC
inactive: SK-MEL-2 melanoma 57.6% | SN12C renal 12.1% | ACHN renal 13.7% | CAKI-1 renal 57.7% | A498 renal 15.9% | CCRF-CEM leukemia 29.3% | MOLT-4 leukemia 54.3% | SR leukemia 46.8% | OVCAR-8 ovarian 20.1% | OVCAR-5 ovarian 74.6% | SK-OV-3 ovarian 37.6% | NCI/ADR-RES ovarian 17.5%
active: EKVX NSCLC -15.8% | UO-31 renal -36.4% | TK-10 renal -8.66% | OVCAR-4 ovarian -33.1% | OVCAR-3 ovarian 1.98% | HS 578T breast 4.73%

CC/C=C\C[C@@H](O)C/C=C1/C(=O)C=C[C@H]1C/C=C\CCCC(=O)OC
inactive: SK-MEL-2 melanoma 77.9% | EKVX NSCLC 88.2% | UO-31 renal 16.9% | TK-10 renal 31.1% | ACHN renal 26.8% | CAKI-1 renal 17.9% | A498 renal 97.4% | OVCAR-5 ovarian 54.1% | OVCAR-4 ovarian 44.9% | SK-OV-3 ovarian 99.3% | HS 578T breast 21% | NCI/ADR-RES ovarian 10.6%
active: SN12C renal -29.5% | CCRF-CEM leukemia -9.05% | MOLT-4 leukemia -4.62% | SR leukemia -17.5% | OVCAR-8 ovarian -6.75% | OVCAR-3 ovarian -2.32%

COC(=O)C(Cc1ccccc1)NC(=O)NC(=O)NC(=O)CI (stereo unspecified)
active: CAKI-1 renal -69.3% | CCRF-CEM leukemia -50.8% | MOLT-4 leukemia -30.7% | SR leukemia -41.6% | OVCAR-3 ovarian -49.2%
inactive: SK-MEL-2 melanoma 94.9% | EKVX NSCLC 103% | SN12C renal 17.2% | UO-31 renal 34.7% | TK-10 renal 75.9% | ACHN renal 75.7% | A498 renal 124% | OVCAR-8 ovarian 81.8% | OVCAR-5 ovarian 95.9% | OVCAR-4 ovarian 57.7% | SK-OV-3 ovarian 112% | HS 578T breast 111% | NCI/ADR-RES ovarian 71.5%

CSc1ccc2c(c1)c(CCN)c(C)n2Cc1ccc(Cl)c(Cl)c1
active: SK-MEL-2 melanoma -66.1% | EKVX NSCLC -86.7% | SN12C renal -80.2% | UO-31 renal -91% | TK-10 renal -80.4% | ACHN renal -85.5% | CAKI-1 renal -92.5% | A498 renal -91.8% | CCRF-CEM leukemia -56.2% | MOLT-4 leukemia -64.6% | SR leukemia -61.6% | OVCAR-8 ovarian -60.8% | OVCAR-5 ovarian -58.2% | OVCAR-4 ovarian -93.2% | SK-OV-3 ovarian -91.2% | OVCAR-3 ovarian -88.4% | HS 578T breast -39.2% | NCI/ADR-RES ovarian -87.8%

CC/C=C\C[C@@H]1C/C=C2/C(=O)C=C[C@H]2C/C=C\CCCC(=O)O1
inactive: NCI/ADR-RES ovarian 10.9%
active: SK-MEL-2 melanoma -39.2% | EKVX NSCLC -25.1% | SN12C renal -28.8% | UO-31 renal -91.9% | TK-10 renal -42.5% | ACHN renal -86.2% | CAKI-1 renal 9.49% | A498 renal -88.4% | CCRF-CEM leukemia -28.7% | MOLT-4 leukemia -24.9% | SR leukemia -30.3% | OVCAR-8 ovarian 4.94% | OVCAR-5 ovarian -32.8% | OVCAR-4 ovarian 5.92% | SK-OV-3 ovarian -8.9% | OVCAR-3 ovarian -95.4% | HS 578T breast -1.47%

COC(=O)Nc1ccc(-c2nc(-c3cccc(OC)c3)c(-c3ccnc(Br)c3)[nH]2)cc1
inactive: SK-MEL-2 melanoma 72.1% | EKVX NSCLC 55.5% | SN12C renal 67% | UO-31 renal 38.6% | TK-10 renal 77.9% | ACHN renal 53.4% | CAKI-1 renal 52% | A498 renal 48.4% | CCRF-CEM leukemia 34.9% | MOLT-4 leukemia 30.9% | OVCAR-8 ovarian 48% | OVCAR-5 ovarian 85.6% | SK-OV-3 ovarian 88.1% | IGROV1 ovarian 72.5% | OVCAR-3 ovarian 70.2% | HS 578T breast 33.4% | NCI/ADR-RES ovarian 45.2%
active: SR leukemia 3.64%

CCCCCCNC(=O)Oc1ccc(/C(=C(\C)c2ccc(Cl)cc2)c2ccc(OCCCN(C)C)cc2)cc1
inactive: SK-MEL-2 melanoma 92.1% | EKVX NSCLC 83% | SN12C renal 90% | UO-31 renal 55.4% | TK-10 renal 75.8% | ACHN renal 94.3% | CAKI-1 renal 96.2% | A498 renal 85.7% | CCRF-CEM leukemia 70.7% | MOLT-4 leukemia 37.3% | OVCAR-5 ovarian 75.1% | OVCAR-4 ovarian 76% | SK-OV-3 ovarian 94.4% | IGROV1 ovarian 67% | OVCAR-3 ovarian 87.8% | HS 578T breast 74.5% | NCI/ADR-RES ovarian 83.2%
active: SR leukemia -13%

c1ccc(OCc2nnc(-c3ccc(Oc4ccccc4)cc3)o2)cc1
inactive: SK-MEL-2 melanoma 91.4% | EKVX NSCLC 96.6% | SN12C renal 99% | UO-31 renal 81.7% | TK-10 renal 103% | ACHN renal 92.9% | CAKI-1 renal 97.1% | A498 renal 111% | CCRF-CEM leukemia 96.7% | MOLT-4 leukemia 87.6% | SR leukemia 85.8% | OVCAR-8 ovarian 99.1% | OVCAR-5 ovarian 104% | OVCAR-4 ovarian 98.7% | SK-OV-3 ovarian 96.9% | OVCAR-3 ovarian 98.3% | HS 578T breast 99% | NCI/ADR-RES ovarian 96.9%

Clc1ccc2c(c1)N(CCCN1CCCC1)c1ccccc1S2
inactive: SK-MEL-2 melanoma 74% | EKVX NSCLC 51.6% | SN12C renal 15% | UO-31 renal 40.1% | TK-10 renal 82.9% | ACHN renal 45% | CAKI-1 renal 56% | A498 renal 36.6% | CCRF-CEM leukemia 36.3% | MOLT-4 leukemia 24.2% | OVCAR-8 ovarian 77.1% | OVCAR-5 ovarian 53.8% | OVCAR-4 ovarian 53.6% | SK-OV-3 ovarian 37.2% | OVCAR-3 ovarian 44% | HS 578T breast 42.6% | NCI/ADR-RES ovarian 35.8%
active: SR leukemia -30.1%

CNC(=O)c1[nH]cc(-c2ccccc2)c1-c1cc(OC)c2c(c1OC)OCO2
inactive: SK-MEL-2 melanoma 102% | EKVX NSCLC 98% | SN12C renal 91.1% | UO-31 renal 83.8% | TK-10 renal 106% | ACHN renal 95.8% | CAKI-1 renal 76.5% | A498 renal 95.4% | CCRF-CEM leukemia 108% | MOLT-4 leukemia 101% | RPMI-8226 leukemia 105% | OVCAR-8 ovarian 100% | OVCAR-5 ovarian 101% | OVCAR-4 ovarian 106% | SK-OV-3 ovarian 108% | IGROV1 ovarian 103% | OVCAR-3 ovarian 94.9% | HS 578T breast 102% | NCI/ADR-RES ovarian 101%

NCCNc1nc2ccccc2c2c(=O)c3cc(F)ccc3sc12
inactive: SK-MEL-2 melanoma 112% | EKVX NSCLC 78.2% | SN12C renal 71.1% | UO-31 renal 47.3% | TK-10 renal 101% | ACHN renal 54.5% | CAKI-1 renal 45.1% | A498 renal 49.4% | CCRF-CEM leukemia 45.7% | MOLT-4 leukemia 46.6% | OVCAR-5 ovarian 91.4% | OVCAR-4 ovarian 60.3% | SK-OV-3 ovarian 83.3% | IGROV1 ovarian 70.9% | OVCAR-3 ovarian 66.8% | HS 578T breast 74.8% | NCI/ADR-RES ovarian 78.8%
active: SR leukemia -20.5%

COc1cccc(OC)c1C(=O)N[C@@H]1C(=O)N2[C@@H]1SC(C)(C)[C@@H]2C(=O)O
inactive: SK-MEL-2 melanoma 101% | EKVX NSCLC 104% | SN12C renal 97.7% | UO-31 renal 84.9% | TK-10 renal 106% | ACHN renal 98.4% | CAKI-1 renal 94.2% | A498 renal 121% | CCRF-CEM leukemia 99.8% | MOLT-4 leukemia 94.6% | RPMI-8226 leukemia 102% | OVCAR-8 ovarian 107% | OVCAR-5 ovarian 110% | OVCAR-4 ovarian 104% | SK-OV-3 ovarian 99.5% | IGROV1 ovarian 99.6% | OVCAR-3 ovarian 119% | HS 578T breast 114% | NCI/ADR-RES ovarian 101%

Cc1nc2ccccc2c(/C=C/c2ccccc2)c1C(=O)/C=C/c1ccc(C(F)(F)F)cc1
active: SK-MEL-2 melanoma -22.5% | EKVX NSCLC -28.8% | SN12C renal -61.5% | UO-31 renal -96.9% | TK-10 renal -51.2% | ACHN renal -98.4% | CAKI-1 renal -76.6% | A498 renal -59.4% | CCRF-CEM leukemia 9.14% | MOLT-4 leukemia 4.69% | RPMI-8226 leukemia -29.1% | OVCAR-5 ovarian -34.6% | OVCAR-4 ovarian -42.8% | SK-OV-3 ovarian 7.69% | IGROV1 ovarian -72.4% | OVCAR-3 ovarian -86.5% | HS 578T breast -10.9% | NCI/ADR-RES ovarian -1.24%
inactive: OVCAR-8 ovarian 10.3%

N#Cc1c(-c2ccc(Cl)cc2)nc2c(c(-c3ccccc3)nn2-c2ccccc2)c1-c1ccc(O)cc1
active: SN12C renal -18.4%
inactive: SK-MEL-2 melanoma 74.5% | EKVX NSCLC 67.8% | UO-31 renal 30.5% | TK-10 renal 17.2% | ACHN renal 56% | CAKI-1 renal 40.2% | A498 renal 79.3% | CCRF-CEM leukemia 27% | MOLT-4 leukemia 24.3% | RPMI-8226 leukemia 17.9% | OVCAR-8 ovarian 49.9% | OVCAR-5 ovarian 84% | OVCAR-4 ovarian 64.7% | SK-OV-3 ovarian 96.9% | IGROV1 ovarian 69.8% | OVCAR-3 ovarian 48.3% | HS 578T breast 26.5% | NCI/ADR-RES ovarian 57.9%

CSc1nc2ccc(C)cc2cc1/C=N/O
inactive: SK-MEL-2 melanoma 74.7% | EKVX NSCLC 67.8% | SN12C renal 91.9% | UO-31 renal 66.4% | TK-10 renal 101% | ACHN renal 82.8% | CAKI-1 renal 80.4% | A498 renal 85.2% | CCRF-CEM leukemia 105% | MOLT-4 leukemia 83% | RPMI-8226 leukemia 106% | OVCAR-8 ovarian 84.6% | OVCAR-5 ovarian 81.6% | OVCAR-4 ovarian 91% | SK-OV-3 ovarian 86% | IGROV1 ovarian 87.8% | OVCAR-3 ovarian 106% | HS 578T breast 75% | NCI/ADR-RES ovarian 98.1%

O=C(Nc1c2ccccc2nc2ccccc12)c1ccccc1CN1C(=O)c2ccccc2C1=O
active: UO-31 renal 6.41% | A498 renal -18.9%
inactive: SK-MEL-2 melanoma 43% | EKVX NSCLC 43.1% | SN12C renal 34.6% | TK-10 renal 45.6% | ACHN renal 10.8% | CAKI-1 renal 19.1% | CCRF-CEM leukemia 40.8% | MOLT-4 leukemia 14.9% | SR leukemia 30.5% | OVCAR-5 ovarian 40.1% | OVCAR-4 ovarian 44.8% | SK-OV-3 ovarian 35.6% | IGROV1 ovarian 21.4% | OVCAR-3 ovarian 34.1% | HS 578T breast 21% | NCI/ADR-RES ovarian 29.3%

COc1ccccc1/C=C1\Oc2cc(OCCN3CCC(Cc4ccccc4)CC3)ccc2C1=O
active: SR leukemia 5.96%
inactive: SK-MEL-2 melanoma 116% | EKVX NSCLC 86% | SN12C renal 88.8% | UO-31 renal 65.5% | TK-10 renal 94.5% | ACHN renal 105% | CAKI-1 renal 82.5% | A498 renal 47.7% | CCRF-CEM leukemia 70.7% | MOLT-4 leukemia 72.2% | OVCAR-5 ovarian 89.3% | OVCAR-4 ovarian 93.2% | SK-OV-3 ovarian 106% | IGROV1 ovarian 82.6% | OVCAR-3 ovarian 98% | HS 578T breast 82.8% | NCI/ADR-RES ovarian 89.2%
